Values joined by “and” are separate entries in the source; they are usually repeats but may differ in a detail not shown here. Identical values can stand only once. Records with an inconclusive call do not appear. Active and inactive are the calls of the source. Unless noted, calls come from the whole dose curve; as a rule, active = well fitted curve in the direction sought with a large enough effect in the repeat runs; inconclusive = weak or mixed curves; inactive = no such curve, though single readings can be large; an effect the other way counts as inactive or inconclusive.
Experiments:
[1] = qHTS assay to identify small molecule antagonists of the glucocorticoid receptor (GR) signaling pathway - cell viability counter screen (AID 720693); note: nearly all actives have a fitted effect of over 55% in size
[2] = qHTS assay for identifying genotoxic compounds that show differential cytotoxicity against isogenic chicken DT40 cell lines with known DNA damage response pathways - wild type cell line (AID 743012); note: nearly all actives have a fitted effect of over 60% in size; note: potency is the fitted concentration of half-maximal effect
In short: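 Using parental DT40 (300 cells/well), compounds delivered in DMSO incubate 40 h at 37 C/5% CO2. CellTiter-Glo reagent then stands 30 min at room temperature, and luminescence gives cell viability.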

[3] = qHTS assay for identifying genotoxic compounds that show differential cytotoxicity against isogenic chicken DT40 cell lines with known DNA damage response pathways - Rev3 mutant cell line (AID 743014); note: nearly all actives have a fitted effect of over 55% in size; note: potency is the fitted concentration of half-maximal effect
[4] = qHTS assay for identifying genotoxic compounds that show differential cytotoxicity against isogenic chicken DT40 cell lines with known DNA damage response pathways - Rad54/Ku70 mutant cell line (AID 743015); note: nearly all actives have a fitted effect of over 60% in size; note: potency is the fitted concentration of half-maximal effect
[5] = qHTS assay to identify small molecule antagonists of the androgen receptor (AR) signaling pathway - cell viability counter screen (AID 743033; note: nearly all actives have a fitted effect of over 45% in size)
[6] = qHTS assay to identify small molecule antagonists of the androgen receptor (AR) signaling pathway using the MDA cell line - cell viability counter screen (AID 743041; note: nearly all actives have a fitted effect of over 45% in size)
In short: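 MDA-kb2 AR-luc cells (MMTV-luciferase, AR/GR responsive) treated with compounds plus R1881 agonist for 16 h at 37C. CellTiter-Fluor added at 15.5 h; fluorescence read after 30 min in the same wells.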

[7] = qHTS assay to identify small molecule antagonists of the thyroid receptor (TR) signaling pathway - cell viability counter screen (AID 743064); note: nearly all actives have a fitted effect of over 50% in size; note: potency is the fitted concentration of half-maximal effect
In short: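 GH3.TRE-Luc rat pituitary cells dosed after 4 hr plating, co-stimulated with T3 at 1 nM final, incubated 23.5 h at 37 C. Viability measured in the same wells by CellTiter-Fluor fluorescence after 30 min further at 37 C.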

[8] = qHTS assay to identify small molecule antagonists of the thyroid receptor (TR) signaling pathway (AID 743065); note: nearly all actives have a fitted effect of over 55% in size; note: potency is the fitted concentration of half-maximal effect
In short: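 GH3.TRE-Luc rat pituitary cells (two TREs driving luciferase) were dosed with compound, then stimulated with 1 nM T3 (final) for 23.5 h at 37 C. ONE-Glo luminescence was the read-out, with CellTiter-Fluor fluorescence as the cytotoxicity counter-screen.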

[9] = tested on: thyroid hormone receptor (rat, GH3 cells); test: qHTS assay to identify small molecule agonists of the thyroid receptor (TR) signaling pathway (AID 743066; calls by dose curve)
[10] = qHTS assay to identify small molecule antagonists of the estrogen receptor alpha (ER-alpha) signaling pathway - cell viability counter screen (AID 743074; calls by dose curve;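 note: HEK293 cells carrying ER-alpha-UAS-bla reporter stimulated with 17beta-estradiol; nearly all actives have a fitted effect of over 45% in size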)
[11] = qHTS assay to identify small molecule antagonists of the estrogen receptor alpha (ER-alpha) signaling pathway using the BG1 cell line - cell viability counter screen (AID 743081);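 note: compound given together with 17beta-estradiol as the ER stimulus; series mostly up to about 70 µM; nearly all actives have a fitted effect of over 45% in size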
Aromatase (Homo sapiens) = Aromatase (Homo sapiens) (UniProt P11511); test: qHTS assay to identify aromatase inhibitors (AID 743083); note: series mostly up to about 70 µM; nearly all actives have a fitted effect of over 55% in size
[12] = qHTS assay to identify aromatase inhibitors - cell viability counter screen (AID 743084); note: potency is the fitted concentration of half-maximal effect
[13] = target: Estrogen receptor (Homo sapiens) (UniProt P03372); test: qHTS assay to identify small molecule antagonists of the estrogen receptor alpha (ER-alpha) signaling pathway (AID 743069; active = well fitted curve in the direction sought with a large enough effect in the signal ratio in the repeat runs, not every such curve was filed as active; the % refers to the signal ratio)
In short: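 HEK293 ER-alpha-UAS-bla GripTite cells, held overnight in 2% charcoal-stripped FBS, 5,000 cells/well, preincubated 4 h, then compound plus 17beta-estradiol for 18 h at 37C. Beta-lactamase read by LiveBLAzer B/G FRET substrate, 2 h at room temperature.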

[14] = target: Estrogen receptor (Homo sapiens) (UniProt P03372); test: qHTS assay to identify small molecule agonists of the estrogen receptor alpha (ER-alpha) signaling pathway (AID 743075; calls by dose curve)
[15] = target: Estrogen receptor (Homo sapiens) (UniProt P03372); test: qHTS assay to identify small molecule agonists of the estrogen receptor alpha (ER-alpha) signaling pathway using the BG1 cell line (AID 743079); note: nearly all actives have a fitted effect of over 20% in size; note: potency is the fitted concentration of half-maximal effect
[16] = qHTS assay to identify small molecule antagonists of the estrogen receptor alpha (ER-alpha) signaling pathway using the BG1 cell line (AID 743080; calls by dose curve;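 note: BG1 cells stimulated with 17beta-estradiol alongside compound; series mostly up to about 70 µM; nearly all actives have a fitted effect of over 25% in size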)
In short: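 BG1-Luc-4E2 cells (endogenous full-length ER-alpha, stable 4×ERE-luciferase) were starved 5 days in phenol-red-free medium with 10% charcoal-stripped FBS, plated 24 h, then given compound plus 17beta-estradiol for 21.5 h at 37 C; ONE-Glo luminescence read after 30 min.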

[17] = target: Androgen receptor (Homo sapiens) (UniProt P10275); test: qHTS assay to identify small molecule agonists of the androgen receptor (AR) signaling pathway (AID 743036; active = well fitted activation curve with a large enough effect in the signal ratio in the repeat runs, with a control signal flat, not every such curve was filed as active; the % refers to the signal ratio)
In short: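 AR-UAS-bla HEK293 cells, plated 4 h before dosing, were treated with compound for 16 h at 37C. beta-Lactamase reporter read after 2 h with LiveBLAzer B/G FRET substrate at room temperature.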

[18] = target: Androgen receptor (Homo sapiens) (UniProt P10275); test: qHTS assay to identify small molecule antagonists of the androgen receptor (AR) signaling pathway using the MDA cell line (AID 743042; note: nearly all actives have a fitted effect of over 55% in size)
In short: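 MDA-kb2 breast carcinoma cells carrying MMTV-luciferase (AR/GR responsive) were co-treated with compounds and the agonist R1881 for 16 h at 37C. Inhibition read as ONE-Glo luminescence; CellTiter-Fluor fluorescence measured in parallel for cytotoxicity.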

Measured: Potency

Sequence of Aromatase (Homo sapiens) (P11511 whole entry, looked up): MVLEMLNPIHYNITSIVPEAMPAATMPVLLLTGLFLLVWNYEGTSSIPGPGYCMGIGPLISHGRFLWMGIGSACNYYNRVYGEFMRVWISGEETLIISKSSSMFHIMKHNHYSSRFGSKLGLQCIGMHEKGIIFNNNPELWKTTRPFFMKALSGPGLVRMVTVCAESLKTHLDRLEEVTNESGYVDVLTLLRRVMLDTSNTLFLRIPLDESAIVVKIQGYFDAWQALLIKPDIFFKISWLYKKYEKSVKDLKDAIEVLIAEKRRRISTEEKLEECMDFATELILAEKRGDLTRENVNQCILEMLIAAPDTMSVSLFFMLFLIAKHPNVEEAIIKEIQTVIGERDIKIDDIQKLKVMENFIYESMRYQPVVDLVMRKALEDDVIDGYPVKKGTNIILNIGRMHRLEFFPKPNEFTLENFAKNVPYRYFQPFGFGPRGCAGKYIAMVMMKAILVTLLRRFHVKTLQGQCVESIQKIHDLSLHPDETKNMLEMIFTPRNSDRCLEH
Sequence of Estrogen receptor (Homo sapiens) (P03372 whole entry, looked up): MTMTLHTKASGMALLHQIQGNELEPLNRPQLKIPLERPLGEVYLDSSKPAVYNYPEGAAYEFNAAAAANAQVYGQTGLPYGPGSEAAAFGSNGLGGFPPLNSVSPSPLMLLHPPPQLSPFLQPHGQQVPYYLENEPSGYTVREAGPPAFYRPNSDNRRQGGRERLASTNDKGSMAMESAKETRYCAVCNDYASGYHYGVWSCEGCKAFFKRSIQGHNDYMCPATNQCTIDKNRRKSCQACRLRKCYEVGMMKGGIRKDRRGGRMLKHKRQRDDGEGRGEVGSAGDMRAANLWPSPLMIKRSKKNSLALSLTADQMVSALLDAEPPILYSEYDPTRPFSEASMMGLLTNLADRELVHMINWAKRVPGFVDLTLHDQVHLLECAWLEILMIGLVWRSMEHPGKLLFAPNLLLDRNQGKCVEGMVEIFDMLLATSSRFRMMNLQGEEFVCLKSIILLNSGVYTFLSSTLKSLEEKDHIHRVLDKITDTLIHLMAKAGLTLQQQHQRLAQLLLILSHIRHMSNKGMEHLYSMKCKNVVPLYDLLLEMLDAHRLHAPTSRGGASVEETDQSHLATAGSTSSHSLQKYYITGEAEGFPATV
Sequence of Androgen receptor (Homo sapiens) (P10275 whole entry, looked up): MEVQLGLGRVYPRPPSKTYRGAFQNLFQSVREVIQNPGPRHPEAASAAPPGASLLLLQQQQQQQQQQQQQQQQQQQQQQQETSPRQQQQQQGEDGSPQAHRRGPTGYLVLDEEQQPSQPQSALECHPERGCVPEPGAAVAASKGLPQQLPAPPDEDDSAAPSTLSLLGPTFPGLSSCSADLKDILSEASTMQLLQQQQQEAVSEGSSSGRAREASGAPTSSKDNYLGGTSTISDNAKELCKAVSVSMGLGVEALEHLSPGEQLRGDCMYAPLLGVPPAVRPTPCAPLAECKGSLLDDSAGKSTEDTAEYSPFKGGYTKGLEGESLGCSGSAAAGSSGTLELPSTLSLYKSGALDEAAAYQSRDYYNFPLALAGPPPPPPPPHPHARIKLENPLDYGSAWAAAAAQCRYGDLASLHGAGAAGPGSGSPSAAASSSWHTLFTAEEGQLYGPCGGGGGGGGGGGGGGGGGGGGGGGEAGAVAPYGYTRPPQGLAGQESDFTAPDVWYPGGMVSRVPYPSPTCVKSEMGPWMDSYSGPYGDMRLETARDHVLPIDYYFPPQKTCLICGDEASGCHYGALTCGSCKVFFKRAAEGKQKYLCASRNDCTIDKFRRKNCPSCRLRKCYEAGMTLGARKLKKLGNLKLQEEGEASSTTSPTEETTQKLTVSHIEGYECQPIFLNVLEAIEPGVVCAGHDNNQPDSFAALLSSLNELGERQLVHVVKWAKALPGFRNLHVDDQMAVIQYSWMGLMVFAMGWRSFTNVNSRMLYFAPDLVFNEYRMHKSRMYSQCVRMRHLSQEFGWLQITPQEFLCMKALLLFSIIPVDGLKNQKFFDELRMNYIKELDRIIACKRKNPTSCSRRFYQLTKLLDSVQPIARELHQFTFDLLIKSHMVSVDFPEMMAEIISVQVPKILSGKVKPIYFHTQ

CC(C)(COC(=O)c1ccccc1)COC(=O)c1ccccc1
inactive: [1] | [5] | [6] | [7] | [8] | [9] | [10] | [11] | Aromatase (Homo sapiens) | [12]
active: [2] 54.5 µM | [3] 30.6 µM | [4] 48.6 µM

CCOC(=O)C1=C[C@]2(CC)CCCN3CCc4c(n1c1ccccc41)[C@@H]32
active: [2] 10.6 µM and 6.68 µM | [3] 10.6 µM and 9.44 µM | [4] 16.8 µM and 10.6 µM | [7] 9.44 µM
inactive: [1] | [5] | [6] | [13] | [10] | [14] | [15] | [16] | [11] | Aromatase (Homo sapiens) | [12]

CC(=O)c1ccc2c(c1)N(CCCN1CCC(CCO)CC1)c1ccccc1S2
inactive: [1] | [5] | [6] | [13] | [10] | [14] | [15] | [16] | Aromatase (Homo sapiens) | [12]
active: [2] 12.7 µM | [3] 12.7 µM | [4] 11.4 µM | [7] 10.1 µM | [8] 11.4 µM

O=C(OCCc1ccccc1)c1ccccc1
active: [15] 24.3 µM
inactive: [1] | [2] | [3] | [4] | [5] | [7] | [8] | [9] | [13] | [14] | [11] | Aromatase (Homo sapiens) | [12]

CNCCCCOc1ccccc1Cc1ccccc1
active: [2] 4.22 µM | [3] 3.35 µM | [4] 5.31 µM | [7] 11.9 µM | [8] 11.9 µM
inactive: [1] | [5] | [6] | [10] | [14] | [15] | [16] | [11] | [12]

CCCCc1nc2cccnc2n1Cc1ccc(-c2ccccc2-c2nnn[nH]2)cc1
inactive: [1] | [2] | [3] | [4] | [5] | [6] | [8] | [9] | [14] | [15] | [16] | [11] | Aromatase (Homo sapiens)
active: [7] 54.5 µM | [12] 54.5 µM

C=CC1CC2C=CC1C2 (stereo not given)
inactive: [1] | [2] | [3] | [4] | [5] | [6] | [8] | [9] | [13] | [10] | [14] | [15] | [16] | [11] | Aromatase (Homo sapiens) | [12]

Nc1cc(C(=O)O)c(O)c(S(=O)(=O)O)c1
inactive: [1] | [2] | [3] | [4] | [5] | [7] | [8] | [9] | [10] | [11] | Aromatase (Homo sapiens)

CN(C)CCN(Cc1ccccc1)c1ccccn1
inactive: [1] | [2] | [3] | [4] | [5] | [7] | [8] | [9] | [13] | [10] | [14] | [15] | [16] | [11] | Aromatase (Homo sapiens) | [12]

Cc1oc2c(NC(=O)c3c(Cl)cccc3Cl)cccc2c1C(C)(C)O
inactive: [1] | [5] | [9] | [14] | [11] | [12]
active: [2] 43.3 µM | [3] 27.3 µM | [4] 48.6 µM | [7] 24.3 µM | [8] 7.7 µM

CCCCCCCCCOS(=O)(=O)O
inactive: [1] | [2] | [3] | [4] | [5] | [8] | [9] | [10] | [14] | [16] | [11] | Aromatase (Homo sapiens) | [12]
active: [15] 34.4 µM

CC(C)(CO)[N+](=O)[O-]
inactive: [1] | [2] | [3] | [4] | [5] | [6] | [7] | [8] | [9] | [11] | Aromatase (Homo sapiens) | [12]

NC(=O)C(c1ccccc1)(c1ccccc1)[C@@H]1CCN(CCc2ccc3c(c2)CCO3)C1
inactive: [1] | [5] | [10] | [14] | [15] | [16] | [11] | Aromatase (Homo sapiens) | [12]
active: [2] 11.9 µM | [3] 18.8 µM | [4] 23.7 µM | [7] 6.68 µM | [8] 26.6 µM

CC(=O)[O][Al][O]C(C)=O
inactive: [1] | [2] | [3] | [4] | [5] | [6] | [7] | [9] | [10] | [16] | [11] | Aromatase (Homo sapiens) | [12]

CCC(C)O (stereo not given)
inactive: [1] | [2] | [3] | [4] | [5] | [6] | [7] | [8] | [9] | [11]

COC(=O)c1ccc(I)cc1S(=O)(=O)NC(=O)Nc1nc(C)nc(OC)n1
inactive: [1] | [2] | [3] | [5] | [7] | [8] | [10] | [11] | Aromatase (Homo sapiens) | [12]

CN1CCN(C(c2ccccc2)c2ccccc2)CC1
inactive: [1] | [2] | [3] | [4] | [17] | [6] | [18] | [7] | [8] | [9] | [10] | [14] | [15] | [16] | [11] | Aromatase (Homo sapiens) | [12]

Source: PubChem BioAssay (Tox21)
